Data on 16 molecules can be found in the antibiotic and cytotoxicity screens of Wong et al. (2023).

Out of some 39,000 compounds screened, about 3,300 (8.5%) were called active. The sample holds actives, similar compounds and a random draw of the others, so the mix is not that of the screen.

The test concerns HepG2. In words: cytotoxicity call (relative viability < 0.9). The settings on record: 10 µM.
With `O=C(N/N=C/[C@H](O)[C@@H](O)[C@H](O)[C@H](O)CO)c1ccccc1O`, the cytotoxicity call is “inactive”.
The same measure for `C[C@H](CO)N1C[C@H](C)[C@H](CN(C)C(=O)Cc2ccccc2)OCCCC[C@H](C)Oc2ccc(NC(=O)Nc3cccc4ccccc34)cc2C1=O`: “inactive”; for `NNC(=S)NCc1ccc(F)cc1`: “inactive”; for `C[C@H](CO)N1C[C@H](C)[C@@H](CN(C)S(=O)(=O)c2cn(C)cn2)OCCCC[C@H](C)Oc2ccc(NC(=O)CCCN(C)C)cc2C1=O`: “inactive”.
Regarding `COc1ccccc1[C@@H](NC(=O)C1CCN(Cc2ccc(Oc3ccccc3)cc2)CC1)c1ccccn1`, the cytotoxicity call was “inactive”.
The same measure for `NCC[C@H]1CC[C@H](NC(=O)Cc2ccncc2)[C@@H](CO)O1`: “inactive”; for `C[C@H]1CN([C@@H](C)CO)S(=O)(=O)c2ccc(-c3ccc(C(=O)N(C)C)cc3)cc2O[C@@H]1CN(C)C(=O)C1CCC1`: “inactive”.
Take `CN(C)c1ccc2c(=O)[nH][nH]c(=O)c2c1`: the cytotoxicity call is “inactive”.
The same measure for `C[C@@H]1CN([C@H](C)CO)C(=O)c2cc(NC(=O)NC3CCCCC3)ccc2O[C@@H](C)CCCCO[C@H]1CN(C)S(=O)(=O)c1ccc(Cl)cc1`: “active”; for `CCCCCCO[C@H](C)c1c(c/2[nH]c1/C=C/1\N=C(/C=C/3\NC4=C(CC(=O)C4=C3C)C3=N/C(=C2)[C@@H](C)[C@@H]3CCC(=O)O)C(=C1C)CC)C`: “active”.
As to `COc1ccc(NC(=O)Nc2ccc3c(c2)[C@@H]2C[C@@H](CC(=O)NCc4ccccn4)O[C@H](CO)[C@@H]2O3)cc1`, the cytotoxicity call was “inactive”.
The same measure for `C[C@@H]1CCCCO[C@H](CN(C)S(=O)(=O)c2ccc(Cl)cc2)[C@@H](C)CN([C@H](C)CO)C(=O)c2cc(NC(=O)C3CCCCC3)ccc2O1`: “inactive”.
With `O=C(C[C@@H]1CC[C@@H]2[C@H](COC[C@@H](O)CN2S(=O)(=O)c2cccc(Cl)c2)O1)NCc1ccc2c(c1)OCO2`, the cytotoxicity call was “inactive”.
For `C[C@H](CO)N1C[C@H](C)[C@H](CN(C)C(=O)Nc2ccc3c(c2)OCO3)OCCCC[C@H](C)Oc2ccc(NC(=O)c3ccncc3)cc2C1=O`, the cytotoxicity call was “inactive”.
As to `CC(C)OC(=O)c1cn(Cc2c(F)cccc2F)c2sc(-c3ccc(NC(=O)C(C)C)cc3)c(CN(C)Cc3ccccc3)c2c1=O`, the cytotoxicity call is “active”.
With `C[C@@H]1CCCCO[C@H](CN(C)C(=O)Nc2cccc3ccccc23)[C@@H](C)CN([C@@H](C)CO)C(=O)c2cc(NC(=O)C3CCCCC3)ccc2O1`, the cytotoxicity call was “inactive”.
